Experimental data taken from PubChem BioAssay (NCI).
Compounds without any hit were thinned out: in the full panel of roughly 79,000, 15% have a hit. The source made the active and inactive calls. No stated cut-off is given here; in the data, active means growth inhibition above about 70%; inactive means the rest.

Assays:
[1] = NCI Yeast Anticancer Drug Screen. Data for the rad52 strain (AID 147);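 further: 0% = growth of vehicle-treated control cultures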; settings: S. cerevisiae rad52 mutant growth inhibition, stronger effect = higher value
Procedure, shortened: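 Measured: yeast growth inhibition. System: strain with a defined DNA damage repair alteration. Reference: vehicle-treated control cultures.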

[2] = NCI Yeast Anticancer Drug Screen. Data for the rad50EPP+ strain (AID 151);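 further: 0% = growth of vehicle-treated control cultures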; settings: S. cerevisiae rad50 mutant strain, stronger effect = higher value
Procedure, shortened: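 One strain with a rad50 alteration (rad50EPP+) was compound-treated, its growth then compared to that of vehicle controls.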

[3] = NCI Yeast Anticancer Drug Screen. Data for the mgt1 strain (AID 153); settings: S. cerevisiae mgt1 mutant growth inhibition, stronger effect = higher value
Procedure, shortened: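 After exposure of the mgt1 yeast mutant to compound, growth was measured and reported as inhibition compared with vehicle controls.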

[4] = NCI Yeast Anticancer Drug Screen. Data for the rad50 strain (AID 155);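 further: 0% = growth of vehicle-only cultures of the same strain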; settings: S. cerevisiae rad50 strain growth inhibition, stronger effect = higher value
Procedure, shortened: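 Vehicle-treated cultures provide the reference for the growth inhibition reported for compound-exposed, repair-deficient yeast.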

[5] = NCI Yeast Anticancer Drug Screen. Data for the mec2-1 strain (AID 157); settings: S. cerevisiae mec2-1 strain, stronger effect = higher value
Procedure, shortened: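 Test agents were screened against the mec2-1 yeast strain, with defined DNA repair or cell cycle alteration. Growth was scored as inhibition against vehicle-only controls.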

[6] = NCI Yeast Anticancer Drug Screen. Data for the rad14 strain (AID 159);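 further: 0% = growth of vehicle-treated control cultures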; settings: S. cerevisiae rad14 strain growth inhibition, stronger effect = higher value
Procedure, shortened: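 Inhibition of growth is reported for a repair-deficient yeast mutant following compound treatment, calculated relative to cultures that received vehicle.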

[7] = NCI Yeast Anticancer Drug Screen. Data for the sgs1 mgt1 strain (AID 161);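 further: 0% = growth of cultures given vehicle only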; settings: S. cerevisiae sgs1 mgt1 strain, stronger effect = higher value
Procedure, shortened: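 Read-out: growth inhibition vs vehicle controls. Cells: mutant yeast strain deficient in DNA damage repair.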

[8] = NCI Yeast Anticancer Drug Screen. Data for the CLN2oe strain (AID 163);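 further: 0% = growth of vehicle-only control cultures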; settings: S. cerevisiae CLN2oe strain, stronger effect = higher value
Procedure, shortened: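 Here, growth inhibition in a cell-cycle-altered yeast strain after compound exposure was quantified against vehicle control growth.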

[9] = NCI Yeast Anticancer Drug Screen. Data for the cln2 rad14 strain (AID 165);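 further: 0% = growth equal to vehicle treated cultures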; settings: S. cerevisiae cln2 rad14 strain, stronger effect = higher value
Procedure, shortened: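 Growth of compound-exposed yeast (cln2 rad14 genotype) measured and expressed as inhibition relative to vehicle.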

[10] = NCI Yeast Anticancer Drug Screen. Data for the bub3 strain (AID 167); settings: S. cerevisiae bub3 mutant strain, stronger effect = higher value
Procedure, shortened: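 Mutant yeast screening strain plus compound; vehicle-treated cultures serve as the 0% inhibition reference.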

[11] = NCI Yeast Anticancer Drug Screen. Data for the wt2 strain (AID 169); settings: S. cerevisiae wt2 strain growth inhibition, stronger effect = higher value
Procedure, shortened: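 Genetically defined yeast strains from a DNA-repair/cell-cycle panel were used. Compound-exposed yeast growth was measured, and the inhibition was calculated relative to vehicle treatment.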

[12] = NCI Yeast Anticancer Drug Screen. Data for the mlh1 strain (AID 171);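 further: 0% = growth of vehicle-treated control cultures of the same strain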; settings: S. cerevisiae mlh1 strain growth inhibition, stronger effect = higher value
Procedure, shortened: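 Here the genetically defined yeast mutant is grown with each compound, and the extent to which its growth falls below that of vehicle-exposed cells is reported.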

[13] = NCI Yeast Anticancer Drug Screen. Data for the sgs1 strain (AID 173);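 further: 0% = growth of vehicle-only control cultures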; settings: S. cerevisiae sgs1 mutant, stronger effect = higher value
Procedure, shortened: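 Relative growth inhibition, referenced to vehicle, was determined in a yeast strain with a defined alteration affecting DNA damage repair or cell cycle control after compound exposure.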

[14] = NCI Yeast Anticancer Drug Screen. Data for the mlh1 rad18 strain (AID 175); settings: S. cerevisiae mlh1 rad18 strain growth inhibition, stronger effect = higher value
Procedure, shortened: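 In this whole-cell yeast screen, a strain with altered DNA damage repair is challenged with compound, and its growth is measured against matched vehicle-treated controls.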

[15] = NCI Yeast Anticancer Drug Screen. Data for the rad18 strain (AID 177); settings: S. cerevisiae rad18 mutant growth inhibition, stronger effect = higher value
Procedure, shortened: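 Screen uses a yeast strain with a defined lesion in DNA damage repair; compound effect is read as loss of growth compared to untreated vehicle cultures.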

[16] = at 5.0 µM (retest, dose inferred, filed as 0.5)
[17] = at 50.0 µM (retest, dose inferred, filed as 5.0)

Measured: growth inhibition

CCOC(=O)[C@]1(Br)CC[C@@]1(Br)C(=O)OCC
active: [1]; at 33.0 µM 95% | [1]; at 100.0 µM 97% | [2]; at 33.0 µM 75% | [2]; at 100.0 µM 94% | [3]; at 33.0 µM 96% | [3]; at 100.0 µM 100% | [4]; at 33.0 µM 94% | [4]; at 50.0 µM 89% | [4]; at 100.0 µM 98% | [5]; at 33.0 µM 97% | [5]; [17] 80% | [5]; at 50.0 µM 93.1% | [5]; at 100.0 µM 99% | [6]; at 33.0 µM 94% | [6]; at 100.0 µM 99% | [7]; at 50.0 µM 91.8% | [8]; at 33.0 µM 91% | [8]; at 100.0 µM 99% | [9]; at 50.0 µM 87.3% | [10]; at 33.0 µM 81% | [10]; at 50.0 µM 91.4% | [10]; at 100.0 µM 96% | [11]; at 33.0 µM 98% | [11]; at 100.0 µM 100% | [12]; at 33.0 µM 97% | [12]; at 100.0 µM 99% | [13]; at 33.0 µM 96% | [13]; at 100.0 µM 99% | [14]; [17] 93% | [14]; at 50.0 µM 91% | [15]; at 33.0 µM 93% | [15]; at 100.0 µM 99%
inactive: [1]; at 1.2 µM -78% | [1]; at 3.7 µM -24% | [1]; at 11.0 µM 31% | [2]; at 1.2 µM -13% | [2]; at 3.7 µM -6% | [2]; at 11.0 µM 29% | [3]; at 1.2 µM -23% | [3]; at 3.7 µM -23% | [3]; at 11.0 µM 23% | [4]; at 1.2 µM -8% | [4]; at 3.7 µM 7% | [4]; [16] 26% | [4]; at 11.0 µM 23% | [4]; [17] 67% | [5]; at 1.2 µM -38% | [5]; at 3.7 µM -25% | [5]; [16] 29% | [5]; at 11.0 µM 27% | [6]; at 1.2 µM -53% | [6]; at 3.7 µM -31% | [6]; at 11.0 µM 14% | [7]; [16] -7% | [7]; [17] -36% | [8]; at 1.2 µM -3% | [8]; at 3.7 µM 15% | [8]; at 11.0 µM 15% | [9]; [16] -7% | [9]; [17] -76% | [10]; at 1.2 µM -38% | [10]; at 3.7 µM -44% | [10]; [16] 2% | [10]; at 11.0 µM -19% | [10]; [17] -38% | [11]; at 1.2 µM -67% | [11]; at 3.7 µM -48% | [11]; at 11.0 µM 6% | [12]; at 1.2 µM -37% | [12]; at 3.7 µM -29% | [12]; at 11.0 µM 35% | [13]; at 1.2 µM -27% | [13]; at 3.7 µM -22% | [13]; at 11.0 µM 43% | [14]; [16] 57% | [15]; at 1.2 µM -58% | [15]; at 3.7 µM -43% | [15]; at 11.0 µM 8%
